The entries come from a sample that favours hits as a whole.
G9a inh: qHTS Assay for Inhibitors of Histone Lysine Methyltransferase G9a; Potency, µM (top dose mostly 102 µM), usual class: inhibitors; Histone-lysine N-methyltransferase EHMT2 (Homo sapiens), Q96KQ7; hit rate 8.8% among 350,000; G9a H3K9 monomethylation, AlphaScreen, 2 h; note: nearly all actives have a fitted effect of over 75% in size
Target sequence (Q96KQ7 913-1193 limits assumed): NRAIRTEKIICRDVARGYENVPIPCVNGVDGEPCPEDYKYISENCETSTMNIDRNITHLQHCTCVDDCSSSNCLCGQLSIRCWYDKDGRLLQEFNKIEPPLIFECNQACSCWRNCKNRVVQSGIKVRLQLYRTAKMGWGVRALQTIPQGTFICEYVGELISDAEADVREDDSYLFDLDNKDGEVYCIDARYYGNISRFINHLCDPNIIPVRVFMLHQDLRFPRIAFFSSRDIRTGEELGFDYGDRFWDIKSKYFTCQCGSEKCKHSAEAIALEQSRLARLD
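Using a bead-based AlphaScreen, monomethylated H3K9 product from 2 h room-temperature reactions (G9a 20 nM, peptide 500 nM, SAM 20 uM) was detected with 0.5 ug/mL rabbit anti-H3K9me1 antibody.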
Sfp PPTase inh: qHTS Assay for Inhibitors of Bacillus subtilis Sfp phosphopantetheinyl transferase (PPTase); 4'-phosphopantetheinyl transferase ffp (Bacillus subtilis), Q9F4F7; Biochemical Sfp PPTase activity, qHTS; Potency, µM, most hits filed as inhibitors; hit rate 3.5% among 310,000;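 note: the enzyme is Sfp with the accession as filed and its product quenches rhodamine fluorescence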
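Fluorescence-quenching assay: 15 nM Sfp-PPTase preincubated 15 min at room temperature with compound, then 5 uM rhodamine-CoA and 12.5 uM BHQ-2-labelled YbbR peptide added. Fluorescence (ex 525/em 598 nm) read at start and after 30 min; difference gives rate.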
ALOX12 inh: Primary qHTS assay for inhibitors of human arachidonate 12S-lipoxygenase (ALOX12): Round 2 | Polyunsaturated fatty acid lipoxygenase ALOX12 (Homo sapiens), P18054 | AID 1671190, 2021 | purified 12hLO, xylenol orange hydroperoxide absorbance | hit rate 1.1% among 580,000 | Potency, µM (doses to about 108 µM), most hits filed as inhibitors
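Purified human 12hLO (150 nM final) in 25 mM Hepes, 0.01% Triton X-100, pH 7.0 was preincubated 15 min at room temperature with compound. Then 40 uM arachidonic acid was added, 30 min. Hydroperoxide was read by Fe-XO absorbance ratio 573/405 nm.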
GRP78 ERSR act: qHTS for Inducers of the Endoplasmic Reticulum Stress Response (ERSR) in Human Glioma: qHTS. U87-MG GRP78 promoter luciferase reporter, 16 h. Potency, µM, usual class: activators. hit rate 0.02% among 420,000. AID 602332, 2012; note: series mostly up to about 76 µM; nearly all actives have a fitted effect of over 35% in size
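Stably transfected U87-MG glioma cells carrying a GRP78-based luciferase sensor; 16 h compound incubation. Luminescence end-point read 10 min after Bright-Glo addition at room temperature.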
VDR inhibitor: Inhibitors of the vitamin D receptor (VDR): qHTS; Vitamin D3 receptor (Homo sapiens), P11473; VDR-SRC2-3 peptide fluorescence polarization, 2 h; Potency, µM, hits mostly inhibitors; hit rate 0.93% among 400,000; AID 504847, 2011
Target sequence (P11473 whole entry, looked up): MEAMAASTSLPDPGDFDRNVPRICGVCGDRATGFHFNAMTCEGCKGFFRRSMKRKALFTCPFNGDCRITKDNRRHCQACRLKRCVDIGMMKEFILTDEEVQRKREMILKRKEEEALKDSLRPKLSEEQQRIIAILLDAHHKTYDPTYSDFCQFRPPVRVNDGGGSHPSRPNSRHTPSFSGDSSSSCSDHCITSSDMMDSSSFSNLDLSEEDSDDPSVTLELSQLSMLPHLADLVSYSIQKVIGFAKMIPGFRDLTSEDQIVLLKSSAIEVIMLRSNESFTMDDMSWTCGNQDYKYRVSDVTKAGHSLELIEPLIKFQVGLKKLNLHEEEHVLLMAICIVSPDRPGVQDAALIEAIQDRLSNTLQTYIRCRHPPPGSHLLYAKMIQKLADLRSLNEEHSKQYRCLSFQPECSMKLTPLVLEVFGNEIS
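Compounds are added to VDR with labelled SRC2-3 coactivator peptide and held 2 h at room temperature. Inhibition of the VDR–peptide interaction is then read as a change in fluorescence polarization.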
Hits are given with their value; i = inactive; ? = inconclusive; nt = no result shown; ! = not confirmed by another sample; [ ] = dose if it differs, or a comment. Calls come from the whole dose curve; as a rule, active = well fitted curve in the direction sought with a large enough effect; inconclusive = small, poorly fitted or top-dose-only effect, or another doubt; inactive = no such curve, though single readings can be large; an effect the other way counts as inactive or inconclusive.

SMILES	G9a inh	Sfp PPTase inh	ALOX12 inh	GRP78 ERSR act	VDR inhibitor
Cn1cc(CN2CCN3C(=O)N(Cc4ccccn4)C[C@H]3C2)cn1	nt	nt	i	nt	nt
CCCCCCCCC(=O)NCc1ccc(O)c(OC)c1	?	i	i	i	i
COc1ccc2[nH]c(C)c(CCNCc3cccnc3)c2c1	?	nt	?	i	i
CCCCC/C=C\C/C=C\C/C=C\C/C=C\CCCC(=O)NCCCl	?	32µM	nt	i	i
CCOCCCNC(=O)N1[C@H]2CC[C@@H]1c1cnc(-c3ccc(F)cc3)nc1C2	nt	nt	i	nt	nt
CN(C)CCN(C)C[C@H]1CN2CC[C@H]1C[C@@H]2CNC(=O)c1ccc(N(C)C)cc1	nt	nt	i	nt	nt
CN1C(=O)N(C)C(=O)C(CCc2ccncc2)(CCc2ccncc2)C1=O	nt	i	i	i	i
O=C1NC(=S)N(c2ccc(Br)cc2)C(=O)/C1=C/N1CCN(C(=O)c2ccco2)CC1	45µM	i	?	i	?
Cn1cc(/C=C(\C(=O)O)C(C(=O)O)=C2CCCCC2)c2ccccc21	32µM	i	i	i	?
O=Cc1cccc2ccccc12	nt	nt	i	nt	nt
COc1cc(C)cc2oc(=O)c(CC(=O)N3CCN(CCc4ccccn4)CC3)c(C)c12	nt	nt	i	nt	nt
CC(=O)c1ccc2c(c1)C1C(Cl)C(Sc3ccccc3[N+](=O)[O-])CC1C(C(=O)O)N2 (stereo not drawn)	7.9µM	56µM	11µM	i	i
CCOc1cc2c(cc1OCC)-n1cccc1C(c1ccc(C)cc1C)NC2 (stereo not drawn)	?	i	?	i	i
COc1ccc(N2CC(C(=O)NCc3ccco3)CC2=O)cc1 (stereo not drawn)	18µM	?	i	i	i
Cc1cc(/C=C2/C(=O)NC(=O)N(Cc3ccco3)C2=O)c(C)n1-c1ccccc1	10µM	i	?	i	i
CC(C)=CCCC1(C)C=Cc2c(O)c3c(c(CC=C(C)C)c2O1)OC12C(=CC4CC1C(C)(C)OC2(C/C=C(/C)C(=O)O)C4O)C3=O (stereo not drawn)	nt	50µM	?	i	2.8µM
CN1CCN(c2ccc([N+](=O)[O-])c(N)c2)CC1	i	i	i	i	i
O=Cc1cn(Cc2c(F)cccc2Cl)c2ccccc12	i	50µM	i	i	i
COc1ccc(N2C(=O)/C(=C/c3ccc(N(C)C)o3)C(=O)NC2=S)cc1	44.7µM	i	?	i	i
COc1ccc(Oc2c(C)oc3cc(OCC(=O)N4CCN(C)CC4)ccc3c2=O)cc1	nt	nt	i	nt	nt
CC1OC1P(=O)(O)O (stereo not drawn)	25.1µM!	i	nt	i	i
CCN1CCN(C(=O)Cc2coc3ccc4ccccc4c23)CC1	50µM	i	?	i	i
CCc1ccc(NC(=O)CN2C(=O)CN=C(c3ccc(OC)cc3)c3c2sc2c3CCC2)cc1	nt	nt	i	nt	nt
Cc1cccc(-n2c(O)c(C)c(=O)[nH]c2=S)c1	nt	i	45µM	i	i
Cc1cccc(NC(=O)COC(=O)c2cc(C)n(C3CC3)c2C)c1	?	nt	i	i	i
SMILES	G9a inh	Sfp PPTase inh	ALOX12 inh	GRP78 ERSR act	VDR inhibitor
COc1ccc(CCNCc2cccc(C(F)(F)F)c2)cc1OC	11µM	i	i	i	i
CC(C)NC(=O)NC[C@H]1C[C@@H]2CCN1C[C@@H]2c1cc(-c2ccccc2)nn1C	nt	nt	i	nt	nt
CCC(c1nnnn1-c1ccc(OC)cc1)N1CCC(n2c(=O)[nH]c3ccccc32)CC1 (stereo not drawn)	nt	nt	i	i	nt
O=C1Nc2ccccc2CC12CCN2Cc1ccccn1 (stereo not drawn)	nt	nt	i	nt	nt
Cc1ccc2c(c1)CC1(CN2C)C(=O)NC(=O)N(c2cc(C)ccc2C)C1=O (stereo not drawn)	5.6µM	i	i	i	i
Cc1cc(=O)oc2c1c(C)nn2-c1nn[nH]n1	0.71µM	i	?	i	?
O=c1[nH]c(=O)n(Cc2ccco2)c(O)c1C=NC1CC1	i	i	i	i	i
CCC1(N2CCN(C(=O)COc3cccc(Cl)c3)CC2)CCN(C(=O)NC)C1 (stereo not drawn)	nt	nt	i	nt	nt
CC1CCN(CC(=O)c2ccc3c(c2)OCCO3)CC1	4.5µM	?	?	i	i
Cc1ccccc1-c1nc(CS(=O)CC(=O)N2CCC3(CC2)OCCO3)c(C)o1 (stereo not drawn)	?	i	i	i	i
COc1ccc2c(c1)CC1(CN2C)C(=O)NC(=O)N(CCc2ccccc2)C1=O (stereo not drawn)	11µM	i	40µM	i	?
COc1cc2c(cc1OCCN(C)C)NC(=O)C21CCN(Cc2ccccc2)CC1	nt	nt	i	nt	nt
CCCCc1ccc2[nH]cc(CCN)c2c1	i	i	i	i	i
CN1C(=O)C(=Cc2cccnc2)C(=O)N(C)C1=O	nt	40µM	?	i	?
COC[C@H]1C[C@@H](NCc2cn(C)c3ccccc23)[C@H](O)[C@@H]1O	nt	nt	i	nt	nt
O=C(O)C(Cc1cnc[nH]1)NS(=O)(=O)c1ccc(Br)cc1 (stereo not drawn)	40µM	i	?	i	i
O=C(O)c1ccccc1SCC(=O)N1c2ccccc2Sc2ccccc21	i	89µM	i	i	i
COc1cccc(C(=O)N2CCN(Cc3ccccn3)CC2)c1OC	i[2.33 µM]	79.4µM	?	i	i
Cc1ccc2nsnc2c1NS(=O)(=O)c1c(C)ccc2nsnc12	50µM	i	?	i	i
CCN(CC)CCN=Cc1c(O)n(CCC2=CCCCC2)c(=O)[nH]c1=O	i[12.7 µM]	i	i	i	i
CNC(=O)Oc1cccc2c1OC(C)(C)C2	nt	i	nt	i	i
Cc1ccc(N2C(=O)NC(=O)C3(Cc4ccccc4N4CCCC43)C2=O)cc1 (stereo not drawn)	8.9µM	?	?	i	i
O=C(N/N=C1/CN2CCC1CC2)c1cccc(O)c1	10µM	i	?	i	i
c1ccc2c(c1)sc1ccccc12	i[2.33 µM]	i	i[22.9 µM]	i	i
CCC(CC)c1cc([C@H]2CN3CC[C@H]2C[C@@H]3CNC(=O)CCCC(=O)O)nc(-c2ccncc2)n1	nt	nt	i	nt	nt
SMILES	G9a inh	Sfp PPTase inh	ALOX12 inh	GRP78 ERSR act	VDR inhibitor
OCC1CN(c2ncccn2)CC12CCNCC2 (stereo not drawn)	nt	nt	i	nt	nt
Cc1ccc(OCCOc2cccc(C=C3C(=O)NC(=O)NC3=O)c2)cc1	?	63µM	32µM	i	40µM
C/C(=C(/CCOC(=O)C(C)C)SS/C(CCOC(=O)C(C)C)=C(\C)N(C=O)Cc1cnc(C)nc1N)N(C=O)Cc1cnc(C)nc1N	i[12.7 µM]	i	nt	i	16µM
Cc1ccc(NC(=O)c2cn(C)c3ccccc23)cc1	nt	nt	i	nt	nt
COc1cc(OC)cc(C(=O)Nc2ccc(Br)cc2C(=O)c2ccccc2)c1	i	35.5µM	i	i	?
CCN1C(=O)NC(=O)/C(=C/c2cc(C)n(-c3sc(C)c(C)c3C#N)c2C)C1=O	i	16µM	?	i	?
CCN(CC)c1ccc(/C=C2\C(=O)NC(=S)N(c3ccc(OC)cc3OC)C2=O)o1	nt	nt	nt	i	i
COc1ccccc1/C=C1\C(=O)NC(=S)N(c2ccccc2)C1=O	28µM	45µM	?	i	50µM

Screens deposited in PubChem by National Center for Advancing Translational Sciences (NCATS).
